LASV entry inh – inhibitors of Lassa virus binding or cell entry; 300,000 compounds, 1.2% hits; Potency, µM (highest dose often 37.9 µM), for inactives: at the highest dose activity change, negative = inhibition, hits mostly inhibitors; Lassa virus pseudotype entry inhibition, cell reporter; calls by dose curve; tested in HEK293 cells; also: potency is read from the fitted curve at half-maximal effect; nearly all actives have a fitted effect of over 50% in size
FMDV inh – foot and mouth disease virus antiviral activity | FMDV antiviral cell-based qHTS | Potency, µM (doses to about 57.9 µM), for inactives: top-dose activity change, negative = inhibition, hits mostly inhibitors | 410,000 compounds, 1.2% hits; calls by dose curve; tested in HEK293T cells; also: read-out not given here; potency is read from the fitted curve at half-maximal effect; nearly all actives have a fitted effect of over 45% in size
Marburg entry inh – Marburg virus entry inhibition | Marburg virus pseudotyped entry inhibition, cell reporter | Potency, µM (titrated, usually from 37.8 µM), inactives show at the top dose activity change, negative = inhibition, actives largely listed as inhibitors | 300,000 compounds, 1.8% hits | AID 540276; calls by dose curve; tested in HEK293 cells; also: potency is read from the fitted curve at half-maximal effect
HCMV antiviral – human cytomegalovirus inhibition; HFF cells, HCMV-luciferase reporter, 72 h; active compounds read low; activity change, negative = inhibition, % at 57.5 µM; 410,000 compounds, 4.5% hits; AID 1259415; in the data active = activity change below about -60%; inconclusive = no clear call, values can overlap the other calls; inactive = above about -39%
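Inhibition of viral replication was scored as loss of reporter luminescence in HFFs infected with HCMV-luciferase (MOI 1 PFU/cell) for 72 h; compounds tested at 2 doses, normalized to buffer and Salinomycin controls.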
An asterisk follows results filed as active; [ ] = remark or other dose. Sampled rows, rich in hits. Any-hit rate of the full collection: about 6.2%. % is scaled to controls: 0 for no effect and ±100 for the full control effect.

Screening CCCCCCOc1ccc(/C(C)=N/NC2=NCCN2)cc1[N+](=O)[O-] returned FMDV inh -11% and HCMV antiviral inconclusive.
`CCN(CC)S(=O)(=O)c1cccc(C(=O)c2c(C)cc3ccccn23)c1` gave LASV entry inh 0%, FMDV inh inconclusive, Marburg entry inh inconclusive and HCMV antiviral -22.
Screening CCCOc1ccc(C(=O)N2CCC(c3nc4ccccc4s3)CC2)cc1 returned LASV entry inh 18%[46.1 µM], FMDV inh -9%, Marburg entry inh inconclusive and HCMV antiviral 5.
`COc1ccc(OC)c(CN2CCN(S(=O)(=O)c3ccc(NC(C)=O)cc3)CC2)c1` gave LASV entry inh -14%, FMDV inh -4%, Marburg entry inh -17%[46.1 µM] and HCMV antiviral -18.
For CN1OC[C@@H]2CN3C(=O)N(c4cccc5ccccc45)c4ccccc4[C@@H]3C[C@@H]21 the results were FMDV inh -15% and HCMV antiviral -102*.
For COc1ccc(N2C(=O)CSC(c3ccccc3)C2=O)cc1 (stereo unspecified) the results were LASV entry inh 13%, FMDV inh -6%, Marburg entry inh -6%[46.1 µM] and HCMV antiviral -105*.
C[C@@H]1CN([C@H](C)CO)C(=O)c2cc(Br)cnc2O[C@H]1CN(C)C(=O)Cc1ccncc1 was read as FMDV inh -5% and HCMV antiviral -6.
Screening O=C(Nc1nc(-c2ccc(F)c(F)c2)cs1)C1=COCCO1 returned FMDV inh 6% and HCMV antiviral -24.
Screening CC(=O)N1CCN(c2ccc(Oc3ncnc4sccc34)cc2)CC1 returned LASV entry inh 8%, FMDV inh inconclusive, Marburg entry inh 2% and HCMV antiviral -75*.
`CS(=O)(=O)c1cccc(C(=O)Nc2ccc(-c3nc4ccccc4[nH]3)cc2)c1` gave LASV entry inh -15%[46.1 µM], FMDV inh -26%, Marburg entry inh inconclusive and HCMV antiviral -65*.
CCOc1ccc(-c2nnc3sc(COc4ccc(Cl)cc4)nn23)cc1 was read as LASV entry inh -23%, FMDV inh -21%, Marburg entry inh -1%[46.1 µM] and HCMV antiviral -12.
Screening Cc1cc(C)n(CCC(=O)N/N=C/c2c(O)ccc3ccccc23)n1 returned FMDV inh -26% and HCMV antiviral -83*.
CC1=CC(C)(C)N(S(=O)(=O)c2ccc(C)cc2)c2ccc(C)cc21 was read as LASV entry inh -21%, Marburg entry inh inconclusive and HCMV antiviral -74*.
Screening Nc1c(C(=O)NCc2ccccc2)c2nc3ccccc3nc2n1CCCN1CCOCC1 returned LASV entry inh -24%, FMDV inh -12%, Marburg entry inh inconclusive and HCMV antiviral 28.
Screening Cc1ccc(Cl)cc1NC(=O)c1csnn1 returned LASV entry inh -16%[46.1 µM], FMDV inh 4%, Marburg entry inh inconclusive and HCMV antiviral -13.
`O=C(CCn1cccc1)Nc1cccc(F)c1` gave LASV entry inh 5%, FMDV inh 2%, Marburg entry inh 13% and HCMV antiviral -14.
Screening Cc1cc(C)c(C)c(S(=O)(=O)Nc2ccc3cn[nH]c3c2)c1C returned FMDV inh -10% and HCMV antiviral -84*.
Screening CN1CCN(CCCN2c3ccccc3Sc3ccc(Cl)cc32)CC1 returned LASV entry inh 9.2µM*, FMDV inh inconclusive, Marburg entry inh 10µM* and HCMV antiviral -29.
Screening Cc1ccc(S(=O)(=O)Oc2ccc3c(c2)O/C(=C\c2cccnc2)C3=O)cc1 returned LASV entry inh 0%, FMDV inh -3% and Marburg entry inh inconclusive.
Screening CS/C(=N\N(C)C(N)=O)c1ccccc1 returned LASV entry inh -2%, FMDV inh -15%, Marburg entry inh 23% and HCMV antiviral 11.
`O=C1NC(=O)N(c2ccccc2)C(=O)/C1=C\C=C\c1ccccc1` gave LASV entry inh -2%, FMDV inh 13µM*, Marburg entry inh 1%[46.1 µM] and HCMV antiviral 41.
For O=C(N/N=C/C=C/c1ccccc1)C1CC1c1ccccc1 (stereo unspecified) the results were LASV entry inh 0.13µM*, FMDV inh 13%, Marburg entry inh inconclusive and HCMV antiviral 5.
`Cc1ccc(CCN2CC(C(=O)NC(C)C)CC2=O)cc1` (stereo unspecified) gave LASV entry inh -1%[46.1 µM], FMDV inh -3%, Marburg entry inh 28%[46.1 µM] and HCMV antiviral -61*.
COc1ccnc(Oc2ccc(F)cc2)c1C(=O)N/C=N/OCc1ccc(F)cc1Cl was read as LASV entry inh 9%, Marburg entry inh inconclusive and HCMV antiviral -10.
Screening CC(NC(=O)COC(=O)c1c[nH]c2ccccc12)c1ccccc1 (stereo unspecified) returned LASV entry inh 8.9µM*, FMDV inh -20%, Marburg entry inh 13% and HCMV antiviral 25.
`COc1ccc(C2=CN(Cc3ccccc3)C(c3ccccc3)CC2=O)cc1` (stereo unspecified) gave FMDV inh 41% and HCMV antiviral 57.
CCCn1c(=O)c2c(nc3n2CCCN3Cc2ccccc2)n(C)c1=O was read as FMDV inh inconclusive and HCMV antiviral -32.
`CCCCOc1ccc(C(=O)NC(=S)Nc2ccc(CN3CCOCC3)cc2)cc1` gave LASV entry inh -2%, FMDV inh -29%, Marburg entry inh -1% and HCMV antiviral 29.
`Cc1cc(C)c(S(=O)(=O)N(C)Cc2cnn(C)c2)c(C)c1` gave LASV entry inh 11%, FMDV inh -17%, Marburg entry inh 8% and HCMV antiviral 6.
`CC(C)CCCn1c(O)c(/C=C2/C=CC=N2)c(=O)[nH]c1=O` gave LASV entry inh inconclusive, FMDV inh inconclusive, Marburg entry inh -12% and HCMV antiviral inconclusive.
Screening NC(CSC1(c2ccc(Cl)cc2)c2ccccc2-c2ccccc21)C(=O)O (stereo unspecified) returned LASV entry inh -3%, FMDV inh -23%, Marburg entry inh 1% and HCMV antiviral -6.
COc1ccc(N(C(=O)c2ccco2)C(C(=O)NC2CCCC2)c2cccs2)c(OC)c1 (stereo unspecified) was read as LASV entry inh inconclusive, FMDV inh 4%, Marburg entry inh -26%[46.1 µM] and HCMV antiviral -11.
`CCOc1ccc(C(=O)CCC(=O)Nc2cccc(S(=O)(=O)N3CCCCC3)c2)cc1` gave LASV entry inh 10µM*, FMDV inh 0%, Marburg entry inh inconclusive and HCMV antiviral -13.
`O=C(Nc1ccccc1Br)C1CCN(S(=O)(=O)c2cccs2)CC1` gave LASV entry inh 3%, FMDV inh -28%, Marburg entry inh inconclusive and HCMV antiviral -75*.
CCCCC(=O)NC(c1ccccc1)c1ccc2cccnc2c1O (stereo unspecified) was read as LASV entry inh inconclusive, FMDV inh -4%, Marburg entry inh inconclusive and HCMV antiviral -100*.
CN(C)c1ccc(C(=O)OCC(=O)NCCNC(=O)COC(=O)c2ccc(N(C)C)cc2)cc1 was read as LASV entry inh 12%, FMDV inh -11%, Marburg entry inh inconclusive and HCMV antiviral 27.
